Structures are written as SMILES. Out of some 2,100 compounds screened, about 760 (36%) were called active. The list is a sample of the results. Values without a mark were called inactive.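 The calls were made as follows: active = thallium-flux fluorescence traces judged by eye to show enhanced or reduced glutamate response, manual score 1 or -1, so both directions (some results past the limit were not filed as active); inactive = the rest, including fluorescent or raised-baseline compounds.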

Here are results for 69 molecules from PubChem BioAssay AID623868 (Vanderbilt High Throughput Screening Facility, 2012).

The assay is described as follows: thallium influx changes without GIRK channels – cell-based, HEK-293 rmGlu8, no GIRK, thallium flux, counter-screen for GIRK activator project, confirmation (AID 623868).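 Also: extra codes mark interference with 3 for fluorescent and 4 for baseline rise.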 The following applies: thallium flux fluorescence, at 10 µM, actives lie on both sides, codes: 1 enhancer, -1 blocker, 0 none, thallium stimulus containing EC20 glutamate. Background: Counterscreens check selectivity or assay interference.
On to `Fc1ccccc1CNC(=S)Nc1ccc(Cl)cc1`, for which the manual score is 0.
Take `CC(=O)Nc1cccc2c1C(=O)N(c1cccc(C)c1)C2=O`: the manual score was 0.
Regarding `Cc1ccc(C(=O)N/N=C/C2=Cc3ccccc3OC2C)cc1` (centres undefined), the manual score was 1 (active).
In the case of `Cc1ccc(-n2ncc3c(SCc4ccccc4)ncnc32)cc1`, the manual score is 1 (active).
In the case of `O=C(COc1ccccc1Cl)NC(=S)N1CCc2ccccc21` it was 1 (active); in that of `Cc1cccc(-n2c(C)nc3sccc3c2=O)c1`, 0; in that of `CCOC(=O)C1CCN(C(=O)N(C)C)CC1`, 0.
For the molecule `Fc1ccc2nc(Nc3nc4c(F)cc(F)cc4s3)sc2c1`, the manual score is 1 (active).
As for `C=CCN(CC=C)C(=S)NC(=O)/C=C/c1ccc(C)cc1`, the manual score was 1 (active).
`Clc1ccc(Cc2ccc(SCc3ccccc3)nn2)c(Cl)c1`: the manual score was 0.
For the molecule `CN=C(C)C1=C(O)C(C(=O)OC)C(C)(C)CC1=O` (centres undefined), the manual score is 0.
In the case of `O=C(Nc1ccc(CN2CCOCC2)cc1)c1cc2ccccn2n1`, the manual score was 0.
Take `C/C(=N\NC(=O)c1cccc(F)c1)c1ccc(Br)s1`: the manual score was 1 (active).
As for `O=C(Nc1ccc(O)c(-c2nc3ccccc3s2)c1)C1=COCCO1`, the manual score was 0.
In the case of `N=c1oc2ccc3ccccc3c2cc1-c1nc(-c2ccccc2)cs1` it was 3.
In the case of `COc1cccc(OCCc2c(C)n[nH]c2C)c1`, the manual score was 0.
In the case of `CCOC(=O)C1=C(C)Nc2nnnn2C1c1ccccc1Cl` (centres undefined) it was -1 (active); in that of `Cc1ccc(-n2nc(-c3cccs3)cc2C(=O)NCC2CCCO2)c(C)c1` (centres undefined), -0.5; in that of `CCOc1ccc2nc(/N=C/c3c(C)[nH]n(-c4ccc(C)cc4)c3=O)sc2c1`, 1 (active).
Consider `COc1ccc2nc(N3C(=O)/C(=C/c4ccccc4)NC3=S)sc2c1`, for which the manual score was 1 (active).
Take `CCN(CC)c1ccc2cc(-c3nnc(-c4ccccc4)o3)c(=O)oc2c1`: the manual score was 3.
As to `CC(C)c1nc(=S)c2ccccc2[nH]1`, the manual score was 1 (active).
For the molecule `Cc1cccc(CSc2cccc3cccnc23)c1`, the manual score was 1 (active).
On to `COc1ccc(/C=C/c2nc3sc4c(c3c(=O)o2)CCC4)cc1`, for which the manual score is 3.
With `Cc1cc(N2CCN(c3ccccc3)CC2)nc(NCc2ccccc2)n1` the figure was 0.
Take `S=C1NC(c2ccccc2)=NCN1c1ccc(Cl)cc1`: the manual score was 1 (active).
With `O=C1c2ccccc2C(=O)N1Nc1ccccc1` the figure was 0; with `Cc1ccccc1Cn1c(=N)n(CC(O)c2ccco2)c2ccccc21` (centres undefined), 0.
In the case of `CCCN(CC1CC1)C(=S)Nc1ccc(Oc2ccccc2)cc1` it was 0.
For `Cc1cc(C)c(NC(=O)c2ccc(S(=O)(=O)N(C)C)cc2)c(C)n1`, the manual score was 0.
For `Cc1ccnc(NC(=S)NC(=O)c2cccs2)c1`, the manual score is 1 (active).
As to `Cc1cc(C=C2C(=O)c3ccccc3C2=O)c(C)n1-c1ccccc1`, the manual score was 3.
Regarding `CCOC(=O)c1ccc(NC(=O)Nc2ccc(OC)c(OC)c2)cc1`, the manual score is 0.
In the case of `Fc1cccc2sc(Nc3nnc(-c4ccccc4)o3)nc12` it was 1 (active); in that of `COc1ccc(CC(=O)Nc2cc(=O)n(C)c(=O)n2C)cc1`, 0.
Turning to `COc1cc(NC(=O)c2ccc(C)cc2)c(OC)cc1NC(=O)CN1CCCCC1`, the manual score was 0.
In the case of `O=C(NC(Nc1nc2ccc([N+](=O)[O-])cc2s1)(C(F)(F)F)C(F)(F)F)c1ccccc1`, the manual score was 1 (active).
`COCCCN(C(=S)Nc1cccc(Cl)c1)C(C)c1ccncc1` (centres undefined): the manual score is 0.
`Cc1sc2nc(C(C)C)nc(SCC(=O)N3c4ccccc4CC3C)c2c1C` (centres undefined): the manual score was 1 (active).
Take `Cc1ccc2c(c1)NC(=O)CC(c1ccccc1)=N2`: the manual score is 0.
As for `Cc1ccccc1N=Nc1c(C)[nH]n(C(N)=S)c1=O`, the manual score is 1 (active).
With `CC(C)Oc1cccc(C(=O)NC(=S)N2CCN(c3ccc(C(F)(F)F)cc3[N+](=O)[O-])CC2)c1` the figure was 1 (active); with `O=C(NC(=S)Nc1cccc(Cl)c1N1CCCC1)c1ccc(-c2cccc([N+](=O)[O-])c2)o1`, 0.
With `CC(C)CC(=O)Nc1ccccc1-c1nnn(CC(=O)N2CCc3ccccc3C2)n1` the figure was 0.
Turning to `CCCCCn1c(NCc2ccco2)nc2ccccc21`, the manual score was 0.
Regarding `CCN(CC)S(=O)(=O)c1csc(C(=O)NCc2ccccc2)c1`, the manual score was 0.
With `O=c1c2c(nc3c(-c4ccccc4)c[nH]n13)CCCC2`, the manual score is 1 (active).
As for `O=c1c2ccc(Cl)cc2[nH]c(=S)n1CCC1=CCCCC1`, the manual score was 1 (active).
With `O=C(N/N=C/c1ccc2cccc(OCc3ccccc3)c2n1)c1ccc(Br)cc1` the figure was 1 (active); with `CCCOc1ccc(NCC(=O)Nc2ccc(C)cc2C)cc1`, 0.
With `Cc1cc(C)cc(NC(=O)Cn2cc3c(n2)CCCCC3)c1`, the manual score was 0.
Take `Brc1ccccc1C1=Nn2c(nnc2-c2ccccc2)SC1`: the manual score is 0.
On to `CC(C)N(CCn1c(=S)[nH]c2ccccc2c1=O)C(C)C`, for which the manual score is 1 (active).
`CCOC(=O)c1c(NC(=S)NC)sc2c1CC(C)(C)SC2`: the manual score was 1 (active).
In the case of `COc1ccc(N(CC(=O)NCCSc2ccccn2)S(C)(=O)=O)cc1Cl` it was 0; in that of `Cc1cccc(NC(=S)NNC(=O)c2csc(C(C)C)c2)c1`, 1 (active); in that of `O=C(NC(=S)Nc1ccc(N2CCOCC2)c(Cl)c1)c1cncc(Br)c1`, 1 (active).
Take `S=C(Nc1ccccc1)Nc1cc(Cl)ccc1Oc1ccccc1`: the manual score was 0.
Consider `COc1ccc(/C=N/NC(=O)c2nc(-c3ccccc3)cc(-c3ccccc3)n2)cc1`, for which the manual score was 0.
As to `Cc1ccc(NC(=S)c2nc3ccccc3[nH]2)c(C)c1`, the manual score was 1 (active).
For the molecule `CCc1cc(-c2n[nH]c(C)c2-c2nc3ccccc3n2C)c(O)c(CN2CCN(C)CC2)c1O`, the manual score is 0.
As for `O=C(NCc1ccc2c(c1)OCO2)C1CCN(Cc2cnn(-c3ccccc3)c2-n2cccc2)CC1`, the manual score was 0.
Take `CCn1c(SCC(N)=O)nc2c(c1=O)C1(CCCC1)Cc1ccccc1-2`: the manual score was 0.
Consider `Cc1noc(C)c1S(=O)(=O)N1CCC(Cc2ccccc2)CC1`, for which the manual score is 0.
Consider `COc1ccc(Nc2nnc(Cc3ccccc3)c(=O)[nH]2)c(OC)c1`, for which the manual score was 0.
In the case of `CN(C(=S)NC(=O)c1ccccc1Br)C1CCCCC1` it was 1 (active); in that of `CCCOC(=O)NC(CC)COC(=O)Nc1cccc(C)c1C` (centres undefined), 0; in that of `FC(F)(F)c1cnc(NNC(=S)Nc2ccccc2Cl)c(Cl)c1`, 1 (active).
Turning to `CSCSC1=C(C#N)C(c2ccccc2Cl)C(C(C)=O)=C(C)N1` (centres undefined), the manual score was -1 (active).
